# CCHFV vOTU inh = CCHFV vOTU protease inhibition. actives 0.55% (n = 370,000). inhibition, % at 11.5 µM. Pep-AMC fluorescence; note: 0% = vehicle wells with enzyme and 100% = no enzyme wells
# FBA Mtb inh = Mtb fructose-bisphosphate aldolase inhibition. P9WQA3. purified M. tuberculosis FBA, fluorescence read-out. inhibition, % at 1 µM. actives 2.3% (n = 360,000). AID 588726; in the data active = inhibition above about 27%;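 note: 0% = vehicle and 100% = reference inhibitor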
# RecA intein inh = Mtb RecA intein splicing inhibition; actives 0.75% (n = 290,000); AID 2221; inhibition, % (test concentration not listed); cell-free RecA intein splicing, fluorescence; P9WHJ3; in the data active = inhibition above about 30%;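 note: 0% = vehicle wells and 100% = reference inhibitor control wells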
# Target sequence (P9WHJ3 whole entry, looked up): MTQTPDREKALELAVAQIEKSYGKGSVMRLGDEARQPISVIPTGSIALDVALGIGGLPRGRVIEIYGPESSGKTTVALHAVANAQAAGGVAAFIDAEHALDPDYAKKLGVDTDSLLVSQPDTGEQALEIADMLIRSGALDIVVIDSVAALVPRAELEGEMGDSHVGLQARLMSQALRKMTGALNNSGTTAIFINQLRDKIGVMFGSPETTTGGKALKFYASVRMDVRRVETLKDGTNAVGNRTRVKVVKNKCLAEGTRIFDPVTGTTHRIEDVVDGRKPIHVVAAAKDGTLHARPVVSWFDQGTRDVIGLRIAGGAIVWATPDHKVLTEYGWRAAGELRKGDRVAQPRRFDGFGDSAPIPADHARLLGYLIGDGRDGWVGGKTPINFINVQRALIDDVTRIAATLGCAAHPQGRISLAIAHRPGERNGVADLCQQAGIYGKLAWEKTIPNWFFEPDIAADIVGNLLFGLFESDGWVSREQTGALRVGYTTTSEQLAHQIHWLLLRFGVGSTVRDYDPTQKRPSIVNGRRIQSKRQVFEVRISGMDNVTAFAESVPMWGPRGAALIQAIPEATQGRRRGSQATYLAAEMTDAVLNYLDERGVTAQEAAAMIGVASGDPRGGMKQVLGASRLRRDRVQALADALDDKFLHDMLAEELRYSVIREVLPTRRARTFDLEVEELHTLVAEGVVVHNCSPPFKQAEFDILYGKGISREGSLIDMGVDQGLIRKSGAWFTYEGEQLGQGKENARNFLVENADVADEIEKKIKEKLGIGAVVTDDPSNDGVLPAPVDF
# GDH-TPI inh = GDH-TPI coupled enzyme inhibition counter-screen. GDH-TPI coupled enzyme counterscreen, NADH absorbance. inhibition, % at 4.8 µM. actives 1.2% (n = 360,000);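 note: 0% = DMSO wells and 100% = wells lacking the enzyme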
# * hit, by the source's call; i = inactive; . = no result shown; + = active, no number; ! = a repeat was not active. The list is not random: actives were taken first. Their share in the collection is about 4.2%. Cut-off read from the data, not from the text of the source, unless noted: active = inhibition above about 30%; inactive = the rest.
SMILES,CCHFV vOTU inh,FBA Mtb inh,RecA intein inh,GDH-TPI inh
COc1cccc(/C=C2/SC(=O)N(CC(=O)N3CCc4ccccc4C3)C2=O)c1OCC(=O)O,8.2,-2.3,6.6,32.1*
Cc1cccc(N=Cc2c(O)n(-c3ccccc3C)c(=O)[nH]c2=O)c1,-7.8,-1.6,-2.9,47.8*
CCc1ccc(CC2S/C(=C(\C#N)C(C)=O)NC2=O)cc1 (centres undefined),7.2,-3.6,4.2,26.8
O=C(NCCC(F)(F)F)C1Cc2c(-c3ccc(Cl)cc3)ccnc2O1 (centres undefined),2.8,1.0,.,12.8
Cc1ccc(-n2c(C)cc(C=C3C(=O)N(C)C(=O)N(C)C3=O)c2C)cc1,2.0,112.3*,.,12.3
COc1ccc(-c2ccc(C(c3c(C)[nH][nH]c3=O)c3c(C)[nH][nH]c3=O)o2)c([N+](=O)[O-])c1,5.1,-1.0,.,-3.8
CN(CC(=O)Nc1ccccc1Cl)C(=O)CSc1nncn1C,3.0,-2.9,0.4,3.5
CCOC(=O)C(=CNc1cc(C(F)(F)F)ccc1N1CCOCC1)C(=O)OCC,12.0,-0.4,0.5,32.0*
CCCNC(=O)/C(C#N)=C1\N=C(NC(=O)c2ccco2)c2ccccc21,12.2,-4.5,3.6,35.4*
O=C(O)C/C(=C\c1ccc(N2CCOCC2)c([N+](=O)[O-])c1)c1nc2ccccc2s1,7.4,0.2,6.4,32.9*
CN(C(=O)c1ccc(Cl)cc1)C1CCS(=O)(=O)C1 (centres undefined),-10.2,-0.2,.,-14.6
O=C(Nc1ccc2nc(-c3cccs3)[nH]c2c1)c1ccco1,9.9,9.3,5.0,36.0*
COc1cc(/C=C2/C(=O)NN(c3ccc(F)cc3)C2=O)cc(Cl)c1O,6.2,-12.4,4.9,15.0
CCCC(=O)N(Cc1cc(=O)[nH]c2ccccc12)c1ccc(OC)cc1,16.5,-3.2,4.5,2.9
COc1cc(C(=O)Nc2cccc(-c3cn4cccnc4n3)c2)cc(OC)c1OC,-193.5,+,3.9,7.9
Cc1[nH]n(-c2cccc3ccccc23)c(=O)c1/C=N/NC(=O)c1cccc([N+](=O)[O-])c1,4.2,-6.0,10.0,27.6
CC(C)(C)c1ccc(-c2ncccc2O)cc1,-35.1,169.5*,-1.5,3.1
CCCC(=O)Nc1c(-c2ccccc2)[nH][nH]c1=O,4.3,-0.5,.,.
O=C(Nc1cccnc1)c1ccc(-c2ccc(Cl)cc2)o1,-6.4,-1.5,1.5,6.2
CCCCCC[C@H](CN(CCCC)S(C)(=O)=O)c1ccccc1,26.2,.,.,.
COc1ccccc1NC(=O)CCC(=O)O,5.1,0.1,-14.2,5.5
Cc1ccc(-c2nc3nc4ccccc4nc3n2Cc2ccco2)cc1,-5.0,13.6,3.4,46.0*
CCOc1ccc(/C=N/NC(=O)c2cc3ccccc3cc2OC)cc1,-6.2,3.0,0.9,22.7
Cc1c(CCC(=O)NC2CC2)c(=O)oc2c(C)c(O)ccc12,.,+,-125.9,20.6
O=C(C(=O)N1CCCN(Cc2ccc(F)cc2)CC1)c1ccccc1,8.8,.,.,.
SMILES,CCHFV vOTU inh,FBA Mtb inh,RecA intein inh,GDH-TPI inh
O=C(Nc1ccc(-c2nc3ccc(NC(=O)c4cccs4)cc3[nH]2)cc1)c1cccs1,-15.1,3.6,-4.2,50.6*
O=C(CSc1ncnc2c1nnn2Cc1ccc(F)cc1)NC1CCCCC1,-4.3,0.2,1.5,9.6
COc1ccc2cc3cc(C(=O)N4CCN(c5ccccn5)CC4)oc3nc2c1,-3.3,1.8,-0.5,41.7*
Cc1ccc(-n2[nH]c(C)c(/C=N/NC(=O)c3ccc([N+](=O)[O-])cc3)c2=O)c(C)c1,6.6,-0.4,32.1*,6.3
Cc1ncc(CN2CCC(n3nccc3NC(=O)c3ccccc3)CC2)s1,7.0,-2.7,3.1,-3.8
c1ccc2nc(-c3ccc(N4CCOCC4)cc3)ccc2c1,-3.3,12.7,-7.6,33.0*
CCN(CC)CCn1cnc2c([nH]c3cccc(OC)c32)c1=O,-97.5,103.4*,-2.8,-6.4
CC(=O)NNC(=O)CN1C(=O)/C(=C/c2ccccc2)SC1=S,-2.5,-1.9,-1.2,26.6
CCN1CCN(Cc2c(O)ccc3c(C)cc(=O)oc23)CC1,-356.0,+,-29.1,16.7
NS(=O)(=O)c1ccc(N=Nc2c(O)[nH]c(=S)[nH]c2=O)cc1,3.8,-33.1,33.9*,21.5
O=C(O)c1cccc(Br)c1,0.3,-2.7,.,5.9
Cc1ccc2nc(-c3ccc(NS(=O)(=O)c4ccc(F)cc4)cc3)sc2c1,-129.6,+,10.1,37.4*
Cc1ccc(NC(=O)c2cc(NC(=O)/C=C\C(=O)O)ccc2N2CCCCC2)cc1,13.5,0.5,48.1*,15.9
COc1ccc(NC(=O)COC(=O)CC2CCCC2)cc1Cl,-2.6,-3.5,-1.0,5.7
Cc1cccn2c(=O)c(/C=C(\C#N)C(=O)NC3CCS(=O)(=O)C3)c(N3CCC(C)CC3)nc12 (centres undefined),-66.2,196.7*,i,11.2
Cc1ccc(NC(=O)CN(C)C(=O)c2ccc(NS(=O)(=O)c3ccc4[nH]c(=O)[nH]c4c3)cc2)cc1,-9.2,-0.1,.,17.3
Cc1cc(-c2ccc(/C=N/n3cnnc3)o2)ccc1Cl,13.3,-1.5,-0.6,33.0*
CS(=O)(=O)c1ccc(Cl)c(NC(=O)CCN2C(=O)C3CC=CCC3C2=O)c1 (centres undefined),6.4,0.7,.,-8.6
CCOc1ccc(Br)cc1S(=O)(=O)NCC(c1ccc(OC)cc1)N1CCOCC1 (centres undefined),-6.4,-2.3,.,-0.3
CC(Oc1ccc2c(c1)oc(=O)c1ccccc12)C(=O)NCCN1CCOCC1 (centres undefined),-55.3,60.0*,-1.8,4.7
CCN(C(=O)CN1C(=O)S/C(=C\c2ccc(Cl)cc2)C1=O)C1CCS(=O)(=O)C1 (centres undefined),4.3,-0.4,-1.2,33.9*
O=C(NC1CCCC1)c1ccc(COc2ccccc2)o1,4.9,.,.,.
Fc1ccc(-c2n[nH]c(=S)n2N=Cc2ccc(-c3ccccc3)cc2)cc1,7.4,.,.,.
COc1ccc(-c2sc3ccc(N4CCOCC4)cc3c2C#CC(C)(C)O)cc1,2.7,3.9,.,11.2
O=C1C[C@@H]2c3c(cccc3CN1Cc1ccc(F)cc1)C[C@@H](O)[C@H]2O,-6.9,0.9,.,2.6
SMILES,CCHFV vOTU inh,FBA Mtb inh,RecA intein inh,GDH-TPI inh
COc1ccc(-c2cc(C(F)(F)F)n3nc(C(=O)O)nc3n2)cc1,-14.6,23.3,.,28.3
CCn1c(SCC(=O)Nc2ccccc2)nnc1-c1cccs1,-14.5,5.0,-0.6,6.3
Cc1c(OC(C)C(=O)NCCCN2CCCC2=O)ccc2c3c(c(=O)oc12)CCCC3 (centres undefined),-22.8,43.0*,-2.4,3.0
S=c1[nH]c(-c2ccccc2)cn1/N=C/c1ccccc1Br,3.8,17.6,2.1,-0.6
OCCCc1nc2n(n1)C(c1ccccc1Cl)C=C(c1cccs1)N2 (centres undefined),.,54.9*,.,12.9
CSc1nnc(-c2cccn(Cc3ccccc3)c2=O)o1,-169.2,130.7*,0.9,4.4
CCOC(=O)N1CCC2(CC1)C(C#N)=C(N)Oc1c2c(C)nn1-c1cccc(Cl)c1,-6.4,2.4,62.7*,8.3
O=C1OC(c2ccccc2)=N/C1=C\N1CCCCC1,16.3,-3.0,3.6,41.4*
Cc1c(C)n(Cc2ccccc2)c2ncnc(NCCCO)c12,9.9,2.7,0.7,6.7

# Screening data deposited in PubChem by several laboratories.
